These results are taken from PubChem BioAssay AID2025 (NMMLSC, 2009).

The structures appear in SMILES notation. In all, about 330,000 compounds went through this assay and about 980 (0.3%) were called active. The entries come from a sample that favours actives as a whole. Values without a mark were called inactive.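 How the source made its calls: active means percent response vs DMSO below 50%; inconclusive means fewer than 70 events counted for the yeast strain; inactive means the rest.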

The assay can be described thus: RPL19A-GFP expression modulators in yeast, primary screen, cell-based, S. cerevisiae, multiplex flow cytometry, MLPCN (AID 2025).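 Further: median channel GFP fluorescence of the barcoded RPL19A-GFP strain; ratio of sample median GFP to plate DMSO average so 100% = DMSO; lower means less RPL19A-GFP as with rapamycin TOR inhibition.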 The conditions noted are these: S. cerevisiae RPL19A-GFP strain, 3 h, at 10 µM, hits give low values.
For `COc1ccc(C(=O)NC2CC2)cc1OC1CCN(Cc2ccc(SC)cc2)CC1`, the percent response vs DMSO was 101%.
The figure for `COc1cccc(CN2CCNC(=O)C2CC(=O)N(C)CCc2ccccn2)c1` (stereo not drawn) is 102%; for `COc1c(C)c2c(c(O)c1C/C=C(\C)CCC(=O)O)C(=O)OC2` it is 39.1% [may fluoresce violet] (active).
Regarding `CC(=O)Nc1ccc(NC(=O)CS(=O)(=O)c2cn(CC(=O)N3CCCCC3)c3ccccc23)cc1`, the percent response vs DMSO is 97.7%.
In the case of `O=C(Nc1ccccc1)c1nnsc1S(=O)(=O)c1ccc(Cl)cc1`, the percent response vs DMSO was 46.8% (active).
As for `COCCNC(=O)Nc1ccc2nc(-c3ccco3)c(-c3ccco3)nc2c1`, the percent response vs DMSO was 23.4% [may fluoresce violet] (active).
For the compound `COc1ccc(C(=O)Nc2ncc3c(n2)-c2ccccc2CC3)cc1`, the percent response vs DMSO is 97.8%.
For `O=C1COc2ccc(C(=O)COC(=O)CCOc3ccccc3)cc2N1`, the percent response vs DMSO is 97.8%.
Take `CC(CN1CCOCC1)OC(=O)c1ccc(C(C)(C)C)cc1` (stereo not drawn): the percent response vs DMSO is 105%.
On to `CCCOc1ccc(-c2c(C(=O)N/N=C/c3ccco3)nnn2-c2nonc2N)cc1`, for which the percent response vs DMSO is 99.2%.
Turning to `CSc1nc2nc3c(c(=O)n2[nH]1)CCC3`, the percent response vs DMSO was 89.8%.
To `O=C(COc1ccc2c(c1)CCC2)N1CCN(c2ccc(F)cc2)CC1` belongs 95.3%; to `COCCN(CCOC)S(=O)(=O)c1ccc(C(=O)Nc2nc3c(s2)CCc2ccccc2-3)cc1`, 25.1% [may fluoresce violet] (active); to `NC(=O)C1CCN(CC(O)CSc2ccc(F)cc2)CC1` (stereo not drawn), 99.8%.
For the compound `Cc1oc(-c2ccccc2F)nc1CS(=O)CC(=O)NCCN1CCCCC1C` (stereo not drawn), the percent response vs DMSO was 100%.
For `CN(CC(=O)Nc1ccccc1Cl)C(=O)c1ccccc1SCC(=O)N1CCCC1`, the percent response vs DMSO is 94.7%.
For `Cc1cc(C)cc(N(CC(=O)NC2CCCC2)C(=O)CCC(=O)Nc2nccs2)c1`, the percent response vs DMSO was 103%.
Regarding `COc1ccccc1S(=O)(=O)NCc1ccc(C(=O)N(C)Cc2ccc(F)cc2)cc1`, the percent response vs DMSO is 91.3%.
The figure for `Cc1cccn2c(=O)c3cc(C(=O)NCC4CCCO4)c(=N)n(Cc4ccc(F)cc4)c3nc12` (stereo not drawn) is 97.2%; for `COc1ccc(CSc2nnnn2-c2ccc(C(=O)O)cc2)cc1` it is 99.4%.
With `Cc1cc(=O)oc2c(C)c(OCC(=O)NCCN3CCOCC3)ccc12`, the percent response vs DMSO was 97.4%.
To `CC(C)=CCCC1(C)C=Cc2c(ccc3c2[nH]c2cc(O)c(C)cc23)O1` (stereo not drawn) belongs 97.2%.
For `O=C(O)c1ccc(COc2c(F)c(F)cc(F)c2F)o1`, the percent response vs DMSO was 97%.
